IMPase Li inh = cell-permeable IMPase inhibitors with lithium potentiation; CHO-M1 cells, IP1 TR-FRET (IP-One), carbachol + lithium; Potency, µM (doses to about 59.4 µM), for inactives: top-dose activity, negative = IMPase inhibition, most hits filed as inhibitors; 0.35% of 210,000 active; AID 1457;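 further: IP1 builds up when IMPase is blocked and the TR-FRET signal falls; plate controls were basal vehicle for no effect and high inhibitor control for full effect; nearly all actives have a fitted effect of over 50% in size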
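CHO-M1, 2000 cells/well, 16–30 h culture; cpd + low Li+, 30 min 37C; lysis with d2-IP1/Eu-anti-IP1 Ab, 10 min RT; TR-FRET 665/620 ratio and 620 channel; AC50 via Hill.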
KDM4E inh = blocks human JMJD2E demethylase activity | JMJD2E catalytic domain, FDH-coupled NADH fluorescence (FDH is formaldehyde dehydrogenase) | Potency, µM (doses to about 57.1 µM), without a hit: at the highest dose activity change, negative = inhibition, hits mostly inhibitors | 1.6% of 230,000 active | AID 2147; active means well fitted inhibition curve with a large enough effect, not every such curve was filed as active; inconclusive means small, poorly fitted or top-dose-only effect, or another doubt; inactive means no such curve, though single readings can be large or run the other way;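 further: 0% = wells with enzyme and -100% = buffer wells without enzyme; nearly all actives have a fitted effect of over 50% in size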
Target sequence (B2RXH2 1-337 limits assumed): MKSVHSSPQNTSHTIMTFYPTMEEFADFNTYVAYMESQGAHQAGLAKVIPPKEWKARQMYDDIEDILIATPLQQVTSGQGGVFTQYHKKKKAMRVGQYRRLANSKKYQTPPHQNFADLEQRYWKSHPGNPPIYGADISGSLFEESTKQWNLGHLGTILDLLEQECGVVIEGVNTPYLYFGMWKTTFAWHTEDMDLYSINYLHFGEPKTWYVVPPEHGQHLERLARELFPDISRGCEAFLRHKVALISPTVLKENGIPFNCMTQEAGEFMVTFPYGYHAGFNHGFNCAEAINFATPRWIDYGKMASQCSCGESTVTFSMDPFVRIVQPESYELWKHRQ
Epigenetic derep = epigenetic control regulation, reporter derepression. murine LDR cells, GFP reporter derepression, 30 h. Potency, µM (doses to about 53.9 µM), for inactives: at the highest dose GFP activation, most hits filed as activators. 0.2% of 280,000 active; further: % of control where 0% means no effect; nearly all actives have a fitted effect of over 60% in size
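Derepression of a silenced CMV-GFP reporter in murine LDR cells is scored by enumerating GFP-positive cells with a laser-scanning microplate cytometer after 30 hours of treatment at 37 C.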
NPSR antag = blocks cAMP signaling of the human neuropeptide S receptor; CHO-NPSR cells, cAMP TR-FRET, antagonist mode; Potency, µM (titrated, usually from 38.3 µM), without a hit: at the top dose activity change, negative = inhibition, hits mostly inhibitors; 1% of 220,000 active; AID 1461; further: on the % scale 0 is the no-effect control and ±100 the full control effect; nearly all actives have a fitted effect of over 50% in size
Target sequence (Q6W5P4 whole entry, looked up): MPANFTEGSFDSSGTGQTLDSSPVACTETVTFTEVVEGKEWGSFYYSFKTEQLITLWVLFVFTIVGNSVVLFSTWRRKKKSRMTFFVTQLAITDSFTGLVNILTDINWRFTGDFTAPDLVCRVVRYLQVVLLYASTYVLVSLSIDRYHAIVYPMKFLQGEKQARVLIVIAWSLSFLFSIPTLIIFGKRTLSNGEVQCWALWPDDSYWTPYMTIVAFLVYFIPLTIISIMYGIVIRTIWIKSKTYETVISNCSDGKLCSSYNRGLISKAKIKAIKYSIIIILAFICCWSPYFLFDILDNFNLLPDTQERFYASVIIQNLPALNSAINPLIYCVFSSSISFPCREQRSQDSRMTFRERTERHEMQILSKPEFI
KAT2A inh = blocks human GCN5L2 histone acetyltransferase; Q92830; GCN5L2 HAT assay, ThioGlo1 CoA-SH fluorescence; Potency, µM (titrated, usually from 58.9 µM), inactives show at the highest dose activity change, negative = inhibition, hits mostly inhibitors; 0.21% of 390,000 active; AID 504327; further: on the % scale 0 is the no-effect control and ±100 the full control effect
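Enzyme at 20nM final was mixed with library compounds for 15 min at room temperature. Peptide H3(1-25) at 75uM, acetyl-CoA at 70uM and ThioGlo1 at 50uM were then added. Plates were read immediately and after 20 min (Ex340nm/Em540nm).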
Sfp inh = blocks B. subtilis Sfp PPTase activity | Biochemical Sfp PPTase activity, qHTS | Q9F4F7 | 3.5% of 310,000 active | Potency, µM, without a hit: largest response in the series, negative = inhibition, usual class: inhibitors;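 further: the enzyme is Sfp with the accession as filed and its product quenches rhodamine fluorescence; 0% = enzyme reaction without inhibitor and -100% = no enzyme wells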
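Reaction rates are the 30-min fluorescence difference (ex 525, em 598 nm) in wells containing 15 nM Sfp, 5 uM rhodamine-CoA and 12.5 uM BHQ-2-YbbR at pH 7.6 with 10 mM MgCl2.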
An asterisk follows results filed as active; ? = inconclusive; . = no result shown; ! = not active in a repeat; [ ] = another dose, or the depositor's remark. An excerpt weighted towards active compounds, which were near 3.6% of everything screened. Unless noted, the call rests on the fitted dose curve; in most records, active means well fitted curve in the direction sought with a large enough effect; inconclusive means small, poorly fitted or top-dose-only effect, or another doubt; inactive means no such curve, though single readings can be large; an effect the other way counts as inactive or inconclusive. Potency means the concentration at half of the fitted maximal effect.

SMILES	IMPase Li inh	KDM4E inh	Epigenetic derep	NPSR antag	KAT2A inh	Sfp inh
Cc1cc(NC(=O)CN2CCN(S(=O)(=O)c3ccc(Cl)cc3)CC2)no1	17%[38.3 µM]	-2%	-1%	-1%[46.1 µM]	-9%	17%
O=C(O)CCNc1ccc2c(c1)OCCO2	39%[38.3 µM]	4%	1%	-8%[46.1 µM]	-2%	50µM*
COC(=O)[C@H]1O[C@@H](c2cc(OC)c(C)c(OC)c2OCc2ccccc2)[C@H](C)[C@@H]2O[C@]12C	-2%	0%	0%	.	.	1%
Cc1ccc(CC(=S)N2CCOCC2)cc1	3%	-18%	0%	6%	-9%	35µM*
Nn1c(Nc2ccccc2)nc2sc3c(c2c1=O)CCC3	11%[38.3 µM]	?	1%	-29%[46.1 µM]	-1%	-22%
Cc1ccc(-c2onc(C)c2C)cc1S(=O)(=O)NCc1ccc(N(C)C)cc1	.	.	1%	.	11%	.
CCNC(=S)N(CCc1c(C)[nH]c2ccc(F)cc12)Cc1cccnc1	.	.	.	.	0%	0%
CCCN1CCN(CCCNC(=O)c2ccc3c(Cl)c4c(nc3c2)CCCC4)CC1	.	.	.	.	-1%	-1%
C=CCn1c(-c2ccc(OC)c(OC)c2)cs/c1=N\c1ccccn1	8%	?	0%	-10%[46.1 µM]	1%	18µM*
CSc1sc(-c2n[nH]c(=S)n2C)c2c1C=CCC2	.	?	0%	-20%	15%	50µM*
CC1CC=CC2C1C(=O)N(Cc1ccccc1)C2c1ccc(/C=C/c2ccccc2)cc1F (stereo unspecified)	.	.	.	.	.	-8%
CC(C)=NNc1cc([N+](=O)[O-])cc2c1C(=O)N(C)S2=O (stereo unspecified)	3%	-17%	0%	3%	-10%	16µM*
N=C1c2ccccc2CN1c1ccc(N2CCOCC2)c(S(=O)(=O)Nc2ccc(Cl)cc2)c1	.	-5%	5%	?	-17%	10µM*
CCOC(=O)C1=C(Cc2ccc(Cl)cc2)C(=O)c2ccccc2C1=O	28%[38.3 µM]	?	8%	?	-13%	3.5µM*
CC(=O)c1ccccc1[N+](=O)[O-]	-13%	.	.	.	.	.
CC(=O)Nc1c(C(=O)Nc2cccc(C)c2)nnn1-c1ccc(C)cc1	.	.	-1%	.	-6%	.
O=C(NC(Cc1ccccc1)C(=O)O)/C(=C\c1ccco1)NC(=O)c1ccccc1 (stereo unspecified)	-2%	?	-1%	11%	-3%	35µM*
N#Cc1sc2nc(-c3ccccc3)cc(-c3ccco3)c2c1N	-11%[38.3 µM]	?	11%	-1%[46.1 µM]	-5%	79µM*
COCc1cc(CN2CCN(C)CC2)c(O)c2ncccc12	29%[38.3 µM]	0%	?	-25%[46.1 µM]	1%	17%
COc1ccc(NS(=O)(=O)c2ccc(N3CCCC3)c(NC(=S)Nc3ccc(SC(F)F)cc3)c2)cc1	3%	3%	-1%	-19%	1%	18µM*
CC(Oc1ccc(Br)cc1)C(=O)NCc1cccnc1 (stereo unspecified)	.	.	-4%	.	.	.
NC(=O)c1sc2nc3c(c(-c4cccs4)c2c1N)CCCC3	-6%	-18%	13%	-23%	-1%	-17%
CCOC(=O)CCN1C(=O)[C@H]2[C@H]3[C@H](O)[C@H](O)C/C(=N/NC(=O)OCc4ccc(OC)cc4)[C@@H]3CC[C@@H]2C1=O	.	.	0%[10.1 µM]	.	.	8%
Cc1cc2c(NC(=O)Nc3ccccc3)cccc2nn1	.	?	16%	15%	-8%	45µM*
CCNc1ncc2nc(C)c(=O)n(C3CC3)c2n1	-15%	.	.	.	-29%	20%
SMILES	IMPase Li inh	KDM4E inh	Epigenetic derep	NPSR antag	KAT2A inh	Sfp inh
N#CC1=C(N)NC(SCC(=O)Nc2ccccc2)=C(C#N)C12CCCC2	-17%[38.3 µM]	-13%	-2%	-28%[46.1 µM]	-6%	4%
Cc1c(C(=O)O)sc2nc(-c3cccs3)cc(C(F)(F)F)c12	.	.	.	.	-12%	10%
Cn1c(-c2ccc(C=O)s2)nc2c3ccccc3c3ccccc3c21	13µM*	?	-1%	14%[46.1 µM]	?	-5%
CCc1nn(CC(=O)N2CCN(c3cccc(C(F)(F)F)c3)CC2)c(=O)c2cccn12	.	.	-3%	.	-13%	.
Oc1[nH]c2ccccc2c1N=NC(=S)N1CCOCC1	.	?	4µM*	?	-27%	-28%
COCCN1CCc2[nH]c(=S)[nH]c(=O)c2C1	4%	?	0%	10%	-1%	56µM*
O=C(O)c1cc(-c2cccnc2)nc2ccc(Br)cc12	2.8µM*	2%	0%	5µM*	-7%	13%
O=C(O)CC(c1cccc2ccccc12)n1cccc1 (stereo unspecified)	-21%[38.3 µM]	-5%	-4%	0%[46.1 µM]	0%	-9%
Cc1ccc(-c2csc3nc4cc(C(N)=O)ccc4c(=O)n23)cc1	.	?	-1%	-34%	-7%	79µM*
COc1cc(NC(=O)CSc2ncc(S(=O)(=O)c3ccc(Br)cc3)c(=O)[nH]2)cc(OC)c1	.	.	3%	.	-6%	.
CC1=C(C)CS(=O)N(S(=O)(=O)c2ccccc2)C1 (stereo unspecified)	17%[38.3 µM]	-2%	?	-4%[46.1 µM]	1%	14µM*
CC1c2ccccc2SC(CCCN(C)C)c2ccccc21 (stereo unspecified)	14%	3%	-5%	24%	2%	45µM*
Cn1c(=O)[nH]c(=O)c2c1nc(SCCC(=O)O)n2Cc1cccc(Br)c1	.	.	.	.	-8%	-5%
COc1cccc(NC(=S)/C(=C(\[O-])c2cc(C)n(-c3ccccc3F)c2C)[n+]2ccc(N(C)C)cc2)c1	11%	-4%	-1%	-50%	-4%	-16%
Cn1c(C(=O)N2CCN(C(=O)c3ccco3)CC2)cc2c(=O)n3ccccc3nc21	10µM*	2%	1%	12%[46.1 µM]	?	20µM*
Cc1[nH]c(=O)[nH]c(=O)c1/C=N/NC(=O)[C@H](C)N	.	?	7%	-13%	0%	50µM*
Cc1nc(N2CCOCC2)c2nc(-c3ccccc3)n(CCCN3CCOCC3)c2n1	-4%	?	1%	.	.	28%
